The whole screen tested about 420,000 compounds, of which about 50,000 (12%) were called active. Not shown: some 26% with an inconclusive outcome. Shown is part of a subset that was picked to be rich in actives. Entries that show only a call come without a potency. Values without a mark were called inactive. The call rests on the fitted dose curve; in most records, active means well fitted inhibition curve with a large enough effect; inconclusive means small, poorly fitted or top-dose-only effect; inactive means flat fitted curve, though single readings scatter.
Assay: qHTS for Inhibitors of human tyrosyl-DNA phosphodiesterase 1 (TDP1): qHTS in cells in presence of CPT; further: nearly all actives have a fitted effect of over 55% in size
Details: chicken DT40 Tdp1-/-;hTDP1 cells + 20 nM CPT, ATP luminescence, 48 h; series mostly up to 46.2 µM
Outline: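 Cell growth measured by CellTiter-Glo luminescence after a minimum 48 h, 37 C compound exposure with 20 nM CPT in Tdp1-knockout DT40 cells stably expressing hTDP1, seeded 400/well; qHTS titration format.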
Potency means the concentration at half of the fitted maximal effect.

**Q.** For `O=C(CSc1nccn1-c1cccc(F)c1)NC1CCCC1`, which Potency is on record?
**A.** inactive

**Q.** Which Potency does the source give for `O=C(CNC(=O)c1ccccc1Br)NNC(=O)c1cccs1` here?
**A.** inactive

**Q.** With `O=C(NCCc1ccc(Cl)cc1)c1cccc(N2CCCC2=O)c1` as the compound, how does the Potency read?
**A.** inactive

**Q.** For `CC(OC(=O)CCC(=O)c1ccccc1)C(=O)Nc1ccc(F)cc1` (configuration not stated), which Potency is on record?
**A.** inactive

**Q.** For `CCOc1ccccc1NC(=O)CCn1cnnn1`, which Potency is on record?
**A.** inactive

**Q.** With `CC1CC(=O)N(CC(=O)Nc2cccc(Cl)c2)c2ccccc2S1(=O)=O` (configuration not stated) as the compound, how does the Potency read?
**A.** inactive

**Q.** With `O=C(c1ccc[nH]c1=S)N1CCN(S(=O)(=O)c2ccc(Br)cc2Cl)CC1` as the compound, how does the Potency read?
**A.** inactive

**Q.** With `CCCC1NC(=O)NC(C)=C1C(=O)OCC` (configuration not stated) as the compound, how does the Potency read?
**A.** inactive

**Q.** With `O=C(NCc1ccc2c(c1)OCO2)c1cc([N+](=O)[O-])ccc1N1CCOCC1` as the compound, how does the Potency read?
**A.** 3.26 µM (active)

**Q.** For `COC(=O)c1sc(-c2ccc(C(C)(C)C)cc2)cc1NC(=O)/C=C/C(=O)O`, which Potency is on record?
**A.** 4.61 µM (active)

**Q.** Which Potency does the source give for `CCOc1ccc2[nH]c(=O)c(CN(CCCO)C(C)=O)cc2c1` here?
**A.** inactive

**Q.** With `CNC(=O)C1CN(C(=O)c2cccc(S(=O)(=O)N3CCc4ccccc43)c2)c2ccccc2O1` (configuration not stated) as the compound, how does the Potency read?
**A.** 7.31 µM (active)

**Q.** For `CCOC(=O)CN1CCC(c2ccccc2)CC1`, which Potency is on record?
**A.** inactive

**Q.** With `CCOc1cc(C2C(C(=O)Nc3ccc(OC)cc3)=C(C)Nc3nc(SC)nn32)ccc1O` (configuration not stated) as the compound, how does the Potency read?
**A.** inactive

**Q.** Which Potency does the source give for `Cc1ccc2c(CC(=O)NCc3cccs3)coc2c1` here?
**A.** inactive

**Q.** For `O=c1[nH]c2ccccc2n2c(-c3ccccc3)nnc12`, which Potency is on record?
**A.** 20.6 µM (active)

**Q.** With `COc1ccc(C2OCC3(CO2)SC(=O)NC3=O)cc1OC` (configuration not stated) as the compound, how does the Potency read?
**A.** inactive

**Q.** Which Potency does the source give for `Cc1ccc(C(=O)N2CC(=O)Nc3ccccc32)o1` here?
**A.** inactive

**Q.** Which Potency does the source give for `CN(Cc1ccccc1)C(=O)c1cn(C)c2ccc(S(=O)(=O)N3CCCCC3)cc2c1=O` here?
**A.** inactive

**Q.** With `O=C(Nc1ccccc1)c1nnsc1S(=O)(=O)c1ccc(Cl)cc1` as the compound, how does the Potency read?
**A.** 4.61 µM (active)

**Q.** Which Potency does the source give for `O=C1N(c2ccc(Cl)cc2)C(c2ccc(Cl)cc2)N2CCCN12` (configuration not stated) here?
**A.** inactive

**Q.** For `CC1(C(=O)NS(=O)(=O)c2cccc(F)c2)CCN1C(=O)Cc1ccc(Cl)cc1Cl` (configuration not stated), which Potency is on record?
**A.** inactive

**Q.** Which Potency does the source give for `Cc1ccc(C(=O)Nc2nc(-c3ccccc3)ns2)cc1` here?
**A.** inactive

**Q.** Which Potency does the source give for `O=C(NCCCn1ccnc1)c1cc(Br)c(Br)s1` here?
**A.** inactive

**Q.** With `NS(=O)(=O)c1cccc(NC(=O)CC23CC4CC(CC(Br)(C4)C2)C3)c1` as the compound, how does the Potency read?
**A.** inactive

**Q.** Which Potency does the source give for `CCc1ccc(C(=O)NC(=S)Nc2ccccc2N2CCOCC2)cc1` here?
**A.** inactive

**Q.** Which Potency does the source give for `O=C(NC1CCCC1)C(c1ccco1)N(C(=O)c1ccco1)c1ccc(F)cc1` (configuration not stated) here?
**A.** inactive

**Q.** Which Potency does the source give for `Cc1cc(Cl)c2oc(C(=O)N3CCC(O)(c4ccccc4)CC3)c(C)c2c1` here?
**A.** inactive

**Q.** For `CCN(CC)S(=O)(=O)c1cccc(C(=O)Nc2ccccc2)c1`, which Potency is on record?
**A.** 20.6 µM (active)

**Q.** Which Potency does the source give for `CCOc1cc(C(=O)Nc2ccc(S(=O)(=O)Nc3cnc4ccccc4n3)cc2)cc(OCC)c1OCC` here?
**A.** inactive

**Q.** With `COc1ccc(-n2c(=O)c(C)nc3cnc(N4CCOCC4)nc32)cc1` as the compound, how does the Potency read?
**A.** inactive

**Q.** Which Potency does the source give for `COc1ccc(NC(=O)CSc2nnc(-c3nnn(-c4ccc(F)cc4)c3C)o2)cc1` here?
**A.** inactive

**Q.** For `O=[N+]([O-])c1ccc(Oc2ccc(F)cc2Br)c2ccncc12`, which Potency is on record?
**A.** 18.4 µM (active)

**Q.** For `CC(C)c1c(C(=O)N/N=C/c2ccccc2C(=O)O)nnn1-c1nonc1N`, which Potency is on record?
**A.** inactive

**Q.** For `CCOc1ccccc1CN1CCN(C2CCC2)CC1CCO` (configuration not stated), which Potency is on record?
**A.** inactive

**Q.** With `CCCCNC(=S)N/N=C1\CCCCc2ccccc21` as the compound, how does the Potency read?
**A.** 23.1 µM (active)

**Q.** For `COc1cc(NC(=O)NCC2CCN(Cc3ccc(C)cc3)CC2)cc(OC)c1OC`, which Potency is on record?
**A.** inactive

**Q.** For `COC(=O)c1ccc(S(=O)(=O)N2CCC(c3nc4ccccc4o3)CC2)cc1`, which Potency is on record?
**A.** inactive

**Q.** For `COc1ccccc1CNC(=O)C1CCN(C(=O)[C@@H]2Cc3ccccc3CN2)CC1`, which Potency is on record?
**A.** inactive

**Q.** Which Potency does the source give for `CCn1c(SC)nc(O)c(C(c2ccc(OC)c(O)c2)c2c(O)nc(SC)n(CC)c2=O)c1=O` here?
**A.** inactive

**Q.** Which Potency does the source give for `CSc1nc2ccc(S(=O)(=O)N3CCc4ccccc43)cc2s1` here?
**A.** 16.4 µM (active)

**Q.** For `O=C(O)c1ccccc1-c1ccccc1C(=O)Nc1cccc2ccccc12`, which Potency is on record?
**A.** inactive

**Q.** With `COc1ccc(NC(=O)c2ccccc2[N+](=O)[O-])cc1OC` as the compound, how does the Potency read?
**A.** inactive

**Q.** For `O=C(C1=C[C@H](c2ccc(C(F)(F)F)cc2)C[C@H](OCc2ccc(CO)cc2)O1)N1CCN(Cc2ccccc2)CC1`, which Potency is on record?
**A.** 23.1 µM (active)

**Q.** Which Potency does the source give for `O=S(=O)(NCCc1ccc(F)cc1)c1cccc2cccnc12` here?
**A.** inactive

**Q.** For `COC[C@@H]1NS(=O)(=O)c2ccc(Br)cc2O[C@H]1c1ccccc1`, which Potency is on record?
**A.** inactive

**Q.** Which Potency does the source give for `COC(=O)COc1ccc(S(=O)(=O)Nc2ccc(NC(C)=O)cc2)cc1` here?
**A.** inactive

**Q.** For `CC(C)Sc1ncnc2c1cnn2-c1ccccc1`, which Potency is on record?
**A.** inactive

**Q.** With `Cc1ccc(C(=O)Nc2nc(N)n(-c3ccccc3)n2)cc1` as the compound, how does the Potency read?
**A.** inactive

**Q.** For `Cc1ccc(S(=O)(=O)NCC(=O)OCC(=O)N2CCc3ccccc32)cc1`, which Potency is on record?
**A.** inactive

**Q.** For `O=C(CCS(=O)(=O)c1ccccc1)NC1CCCC1`, which Potency is on record?
**A.** inactive

**Q.** For `CN(C)Cc1c(C(=O)N/N=C/c2ccccc2OCc2ccc(F)cc2)nnn1-c1nonc1N`, which Potency is on record?
**A.** inactive

**Q.** With `CN(C)S(=O)(=O)c1ccc(N/C=C(\[N+](=O)[O-])S(=O)(=O)c2ccccc2)cc1` as the compound, how does the Potency read?
**A.** inactive

**Q.** Which Potency does the source give for `CCS(=O)(=O)Nc1cc(C(=O)N2C[C@@H](C)O[C@@H](C)C2)c2c(c1)nc(-c1ccccc1)n2C` here?
**A.** inactive

**Q.** Which Potency does the source give for `CC(=O)N1CCN(CC(c2ccccc2)c2ccccc2)CC1` here?
**A.** inactive

**Q.** With `CCCCSc1nc2ccccc2[nH]1` as the compound, how does the Potency read?
**A.** inactive

**Q.** For `CCOc1cc(NC(=O)c2ccco2)c(OCC)cc1NC(=O)COc1ccccc1`, which Potency is on record?
**A.** 4.11 µM (active)

**Q.** For `CC1CCN(C(=O)Cn2cc(C(=O)c3ccco3)c3ccccc32)CC1`, which Potency is on record?
**A.** inactive

**Q.** With `COc1ccccc1-c1ccnc(-n2ncc(C(=O)NCCCN3CCOCC3)c2C)n1` as the compound, how does the activity change, negative = growth inhibition read?
**A.** 7.6% [at 9.04 µM]

**Q.** With `O=C(CNC(=O)c1cc(S(=O)(=O)N2CCOCC2)ccc1N1CCCC1)Nc1ccc(F)c(F)c1` as the compound, how does the Potency read?
**A.** inactive

**Q.** With `O=C(Nc1nonc1-c1ccc(Cl)cc1)c1ccco1` as the compound, how does the Potency read?
**A.** inactive

**Q.** With `FC(F)(F)C1CCCN(c2nsc3ccccc23)C1` (configuration not stated) as the compound, how does the Potency read?
**A.** 2.31 µM (active)

**Q.** Which Potency does the source give for `COc1ccccc1N(C)S(=O)(=O)c1ccc(C(=O)N2CCC(C(N)=O)CC2)cc1` here?
**A.** inactive

**Q.** For `Cc1cccc(NC(=O)c2nnn(-c3cccc(C(F)(F)F)c3)c2N)c1`, which Potency is on record?
**A.** inactive

**Q.** With `CC(=O)Nc1c2c(nn1-c1ccc(C)cc1C)CS(=O)C2` (configuration not stated) as the compound, how does the Potency read?
**A.** inactive

**Q.** For `CC(=O)c1ccc(N2CCN(C(=O)CCc3ccccc3)CC2)cc1`, which Potency is on record?
**A.** inactive

**Q.** With `COc1ccc(-c2nc3cnccn3c2NC(C)(C)CC(C)(C)C)cc1O` as the compound, how does the Potency read?
**A.** 20.6 µM (active)
